Measurements as given in PubChem BioAssay (Tox21).
Results filed as inconclusive are left out. Calls of active or inactive are those of the source. Unless noted, calls follow the shape of the full dose curve.

Tests used:
[1] = Nuclear factor erythroid 2-related factor 2/antioxidant responsive element (Nrf2/ARE) small molecule agonists: qHTS cell viability counter screen in human keratinocytes (AID 1919968; active = well fitted curve in the direction sought with a large enough effect in the repeat runs; an effect the other way counts as inactive or inconclusive; also: nearly all actives have a fitted effect of over 55% in size)
Procedure, shortened: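 KeratinoSens cells (HaCaT keratinocytes stably carrying an ARE-luciferase reporter) were seeded at 1,500 cells/well and rested 5 h at 37 C/5% CO2. They were then exposed to compounds in DMSO for 23 h. Viability was read by CellTiter-Fluor fluorescence after 1 h.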

[2] = Nuclear factor erythroid 2-related factor 2/antioxidant responsive element (Nrf2/ARE) small molecule agonists: luciferase reporter gene qHTS assay in human keratinocytes (AID 1919969); also: nearly all actives have a fitted effect of over 35% in size
[3] = target: Gonadotropin-releasing hormone receptor (Homo sapiens) (UniProt P30968); assay: Human gonadotropin-releasing hormone receptor (GnRHR) small molecule agonists, calcium flux assay in GnRHR-HEK293 cells (AID 1920063); also: nearly all actives have a fitted effect of over 35% in size
Sequence of Gonadotropin-releasing hormone receptor (Homo sapiens) (P30968 whole entry, looked up): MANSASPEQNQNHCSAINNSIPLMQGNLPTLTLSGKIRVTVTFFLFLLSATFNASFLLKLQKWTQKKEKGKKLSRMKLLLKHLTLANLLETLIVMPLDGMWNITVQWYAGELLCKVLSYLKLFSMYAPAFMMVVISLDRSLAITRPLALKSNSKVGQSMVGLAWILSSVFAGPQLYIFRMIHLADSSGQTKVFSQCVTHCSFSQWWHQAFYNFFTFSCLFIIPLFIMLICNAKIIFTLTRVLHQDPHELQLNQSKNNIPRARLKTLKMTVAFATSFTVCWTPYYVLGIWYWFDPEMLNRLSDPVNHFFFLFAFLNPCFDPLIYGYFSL
Procedure, shortened: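 HEK293 cells stably expressing human GnRHR were plated 18 h at 37 °C, loaded with calcium dye 1 h at 37 °C, then given compound in agonist mode; fluorescence (Ex/Em 480/540) read kinetically for 3 min at 1 s intervals.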

[4] = target: KiSS-1 receptor (Homo sapiens) (UniProt Q969F8); assay: Human kisspeptin (KISS1R) small molecule agonists, calcium flux assay in KISS1R-HEK293 cells (AID 1920064; active = well fitted curve in the direction sought with a large enough effect in the repeat runs; an effect the other way counts as inactive or inconclusive)
Sequence of KiSS-1 receptor (Homo sapiens) (Q969F8 whole entry, looked up): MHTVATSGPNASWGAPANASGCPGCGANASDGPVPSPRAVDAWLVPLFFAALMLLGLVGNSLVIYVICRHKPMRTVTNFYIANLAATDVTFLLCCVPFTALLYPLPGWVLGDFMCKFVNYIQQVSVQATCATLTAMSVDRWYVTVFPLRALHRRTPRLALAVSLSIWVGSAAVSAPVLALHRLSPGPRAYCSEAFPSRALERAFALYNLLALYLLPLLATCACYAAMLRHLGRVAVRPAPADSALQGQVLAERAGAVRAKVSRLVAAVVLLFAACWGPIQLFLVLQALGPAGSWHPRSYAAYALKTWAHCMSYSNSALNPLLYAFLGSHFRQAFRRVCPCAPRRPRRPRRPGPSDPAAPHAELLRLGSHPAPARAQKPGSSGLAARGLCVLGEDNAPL
Procedure, shortened: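 HEK293 cells stably expressing human KISS1R were plated 18 h at 37 °C, loaded with calcium dye for 1 h at 37 °C, then given compound by pin tool. Fluorescence (Ex/Em 480/540) was read kinetically for 3 min.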

[5] = G protein-coupled receptor (GPCR) small molecule agonists, calcium flux assay: HEK293 wild type cell line counter screen (AID 1920065)
Procedure, shortened: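 Cells were plated and cultured 18 h at 37 C/5% CO2, then loaded with calcium dye for 1 h at 37 C. Compounds in DMSO were pin-transferred in agonist mode, and fluorescence (Ex/Em 480/540) was read kinetically for 3 min at 1 s intervals.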

[6] = p53 small molecule agonists, cell-based qHTS assay with rat liver microsomes (AID 1963578)
Procedure, shortened: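 Metabolic activation is supplied by rat liver microsomes with NADPH (each 0.5 mg/mL final). p53RE-bla cells incubate with compound 16 h at 37 C; reporter activity is measured by LiveBLAzer fluorescence.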

[7] = p53 small molecule agonists, cell-based qHTS assay with human liver microsomes: qHTS cell viability counter screen (AID 1963579); also: nearly all actives have a fitted effect of over 45% in size
Procedure, shortened: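 After the 460/530 nm beta-lactamase read, CellTiter-Glo was added to the same wells and luminescence measured after 30 min at room temperature, giving viability of p53RE-bla cells treated 16 h with compounds plus microsomes and NADPH.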

[8] = p53 small molecule agonists, cell-based qHTS assay with rat liver microsomes: qHTS cell viability counter screen (AID 1963580); also: nearly all actives have a fitted effect of over 45% in size
Procedure, shortened: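 p53RE-bla HCT-116 cells (4,000/well) rested 5 h at 37 C, then given Tox21 compounds in DMSO with rat liver microsomes (0.5 mg/mL final) plus NADPH (0.5 mg/mL final) for 16 h at 37 C. Viability read by CellTiter-Glo luminescence after 30 min at room temperature.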

[9] = p53 small molecule agonists, cell-based qHTS assay: qHTS cell viability counter screen (AID 1963581); also: nearly all actives have a fitted effect of over 45% in size
Procedure, shortened: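 p53RE-bla HCT-116 cells were exposed to compounds for 16 h at 37 C; after the beta-lactamase FRET read in the same wells, CellTiter-Glo was added and luminescence (intracellular ATP) read after 30 min at room temperature.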

[10] = p53 small molecule agonists, cell-based qHTS assay (AID 1963582; active = well fitted activation curve with a large enough effect in the signal ratio in the repeat runs, not every such curve was filed as active; the % refers to the signal ratio)
Procedure, shortened: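 p53RE-bla beta-lactamase reporter cells rested 5 h at 37 C/5% CO2, then received compounds in DMSO by pin transfer and were incubated 16 h at 37 C. LiveBLAzer B/G FRET substrate was loaded for 2 h at room temperature before fluorescence reading.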

[11] = target: 5-hydroxytryptamine receptor 2A (Homo sapiens) (UniProt P28223); assay: 5-hydroxytryptamine receptor 2A (HTR2A) small molecule antagonists, cell-based qHTS assay (AID 1963586); also: nearly all actives have a fitted effect of over 45% in size
Sequence of 5-hydroxytryptamine receptor 2A (Homo sapiens) (P28223 whole entry, looked up): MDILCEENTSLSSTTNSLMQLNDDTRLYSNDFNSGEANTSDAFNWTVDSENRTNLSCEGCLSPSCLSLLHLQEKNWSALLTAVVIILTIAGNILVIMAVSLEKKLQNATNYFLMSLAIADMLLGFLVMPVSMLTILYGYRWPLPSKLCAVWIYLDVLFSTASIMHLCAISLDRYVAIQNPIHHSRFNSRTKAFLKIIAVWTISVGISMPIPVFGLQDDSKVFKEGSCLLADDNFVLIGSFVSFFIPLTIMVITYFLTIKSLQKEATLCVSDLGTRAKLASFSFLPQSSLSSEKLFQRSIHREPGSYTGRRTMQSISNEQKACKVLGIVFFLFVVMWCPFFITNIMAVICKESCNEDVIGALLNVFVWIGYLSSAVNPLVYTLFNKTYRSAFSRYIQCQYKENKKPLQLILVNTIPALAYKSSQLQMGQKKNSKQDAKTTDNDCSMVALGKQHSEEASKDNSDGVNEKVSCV
Procedure, shortened: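 Antagonist-mode intracellular calcium assay: DOI (4 nM) added after 5 min compound pre-incubation at room temperature to dye-loaded HTR2A-CHO cells. Fluorescence followed for 3 min, sampled every second.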

[12] = target: 5-hydroxytryptamine receptor 2A (Homo sapiens) (UniProt P28223); assay: 5-hydroxytryptamine receptor 2A (HTR2A) small molecule agonists, cell-based qHTS assay (AID 1963587); also: nearly all actives have a fitted effect of over 30% in size
Procedure, shortened: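 HTR2A-CHO cells, plated 18 h at 37 C/5% CO2, dye-loaded 1 h at 37 C; compounds in DMSO added by pin tool (agonist mode). Intracellular calcium flux read as kinetic fluorescence on FDSS over 2 min at 1 s intervals.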

[13] = target: Muscarinic acetylcholine receptor M1 (Homo sapiens) (UniProt P11229); assay: Cholinergic receptor muscarinic 1 (CHRM1) small molecule antagonists, cell-based qHTS assay (AID 1963588); also: nearly all actives have a fitted effect of over 40% in size
Sequence of Muscarinic acetylcholine receptor M1 (Homo sapiens) (P11229 whole entry, looked up): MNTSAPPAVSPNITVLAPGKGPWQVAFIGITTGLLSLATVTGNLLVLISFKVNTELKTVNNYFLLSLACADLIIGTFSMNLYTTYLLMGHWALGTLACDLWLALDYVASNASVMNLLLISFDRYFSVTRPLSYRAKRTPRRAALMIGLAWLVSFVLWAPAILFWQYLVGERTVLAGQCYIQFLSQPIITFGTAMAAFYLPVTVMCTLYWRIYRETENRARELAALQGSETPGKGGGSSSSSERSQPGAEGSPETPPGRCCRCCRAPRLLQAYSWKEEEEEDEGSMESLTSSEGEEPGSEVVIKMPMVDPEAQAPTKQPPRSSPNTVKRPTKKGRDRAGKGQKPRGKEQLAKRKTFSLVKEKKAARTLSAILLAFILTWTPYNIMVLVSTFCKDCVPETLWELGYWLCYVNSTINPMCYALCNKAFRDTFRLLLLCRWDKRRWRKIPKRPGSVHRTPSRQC
Procedure, shortened: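 CHRM1-CHO calcium-flux assay, antagonist mode. Cells were seeded 18 h, dye-loaded 1 h at 37 C and given compound for 5 min at RT, then acetylcholine was added at 50nM. FDSS fluorescence was read 3 min; 15 concentrations, three runs.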

[14] = target: Muscarinic acetylcholine receptor M1 (Homo sapiens) (UniProt P11229); assay: Cholinergic receptor muscarinic 1 (CHRM1) small molecule agonists, cell-based qHTS assay (AID 1963589); also: nearly all actives have a fitted effect of over 35% in size
Procedure, shortened: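 CHO cells stably expressing human CHRM1, seeded 18 h at 37 C/5% CO2, dye-loaded 1 h at 37 C, then given compound in agonist mode; intracellular calcium fluorescence read kinetically at 1 s intervals. Fifteen concentrations, three independent runs.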

[15] = cAMP Responsive Elements (CRE) small molecule agonists, cell-based qHTS assay (AID 1963590)
Procedure, shortened: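 CRE-bla HEK 293T cells in DMEM with 10% dialyzed FBS, NEAA, pyruvate and 25 mM HEPES were plated 18 h at 37 C/5% CO2, then exposed to compounds in DMSO for 3 h before LiveBLAzer B/G FRET substrate addition.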

[16] = cAMP Responsive Elements (CRE) small molecule antagonists, cell-based qHTS assay (AID 1963591; active = well fitted inhibition curve with a large enough effect in the signal ratio in the repeat runs, not every such curve was filed as active; the % refers to the signal ratio)
Procedure, shortened: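 CRE-bla HEK293T cells were plated 18 h at 37 °C/5% CO2, pinned with compound in DMSO, then stimulated with NKH477 at 0.25 uM final for 3 h. LiveBLAzer B/G FRET substrate was added and plates incubated 2 h at room temperature.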

[17] = target: Beta-2 adrenergic receptor (Homo sapiens) (UniProt P07550); assay: Adrenergic beta2 receptor (ADRB2) small molecule antagonists, cell-based qHTS assay (AID 1963592); also: series mostly up to about 92 µM; nearly all actives have a fitted effect of over 50% in size
Sequence of Beta-2 adrenergic receptor (Homo sapiens) (P07550 whole entry, looked up): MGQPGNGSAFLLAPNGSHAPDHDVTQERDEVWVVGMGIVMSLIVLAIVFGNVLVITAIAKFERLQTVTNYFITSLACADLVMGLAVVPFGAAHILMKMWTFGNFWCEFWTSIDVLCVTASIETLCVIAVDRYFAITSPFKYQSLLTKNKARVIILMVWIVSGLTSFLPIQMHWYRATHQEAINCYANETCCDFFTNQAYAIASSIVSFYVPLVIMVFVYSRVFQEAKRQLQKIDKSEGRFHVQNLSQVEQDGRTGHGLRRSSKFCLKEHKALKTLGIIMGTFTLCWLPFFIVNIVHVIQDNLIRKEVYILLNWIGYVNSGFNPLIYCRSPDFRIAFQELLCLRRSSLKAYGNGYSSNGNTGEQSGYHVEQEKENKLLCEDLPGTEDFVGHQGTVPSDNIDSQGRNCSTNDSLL
Procedure, shortened: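 Cells (CHO, stable ADRB2 overexpression) incubated 18-20hr at 37C; compounds added from DMSO; agonist mix (1nM isoproterenol, 100uM IBMX, 25uM Ro-20-1724) added; 0.5hr RT; d2-cAMP and anti-cAMP-cryptate added; 1hr RT; 665/615 nm read.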

[18] = target: D(2) dopamine receptor (Homo sapiens) (UniProt P14416); assay: Dopamine D2 receptor (DRD2) small molecule agonists, cell-based qHTS assay (AID 1963594); also: nearly all actives have a fitted effect of over 35% in size
Sequence of D(2) dopamine receptor (Homo sapiens) (P14416 whole entry, looked up): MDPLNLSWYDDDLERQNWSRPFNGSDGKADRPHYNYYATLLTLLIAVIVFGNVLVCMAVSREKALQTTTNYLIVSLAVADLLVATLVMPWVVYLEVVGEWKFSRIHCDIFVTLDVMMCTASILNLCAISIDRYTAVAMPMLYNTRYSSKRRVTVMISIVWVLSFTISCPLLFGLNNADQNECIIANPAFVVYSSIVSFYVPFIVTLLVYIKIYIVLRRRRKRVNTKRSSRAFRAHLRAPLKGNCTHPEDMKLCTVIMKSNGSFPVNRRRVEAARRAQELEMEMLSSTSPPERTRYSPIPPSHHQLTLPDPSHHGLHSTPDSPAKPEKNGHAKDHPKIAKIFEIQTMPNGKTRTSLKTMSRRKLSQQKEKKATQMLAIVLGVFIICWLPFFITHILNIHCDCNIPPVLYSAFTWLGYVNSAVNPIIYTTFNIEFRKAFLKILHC
Procedure, shortened: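 HEK293 cells stably expressing DRD2 were cultured 24 h at 37 C, then given Ro20-1724 (0.1 mM final) and compounds for 10 min at room temperature. NKH477 (200nM) was then added for 30 min. cAMP was read by HTRF.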

[19] = target: D(2) dopamine receptor (Homo sapiens) (UniProt P14416); assay: Dopamine D2 receptor (DRD2) small molecule antagonists, cell-based qHTS assay (AID 1963595; active = well fitted inhibition curve with a large enough effect in the signal ratio in the repeat runs, with a control signal flat; the % refers to the signal ratio)
Procedure, shortened: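 Stable D2 receptor HEK293 line, 24 h after seeding. Compound preincubated 10 min, then quinpirole (12 nM) with forskolin analogue NKH477 (200 nM), 30 min, room temperature. Detection by time-resolved FRET of cAMP.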

[20] = target: Beta-2 adrenergic receptor (Homo sapiens) (UniProt P07550); assay: Adrenergic beta2 receptor (ADRB2) small molecule agonists, cell-based qHTS assay (AID 1963593);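 also: CHO cells stably overexpressing human ADRB2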
Procedure, shortened: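 CHO cells stably over-expressing ADRB2 were plated overnight at 37C, then dosed with compounds plus a stimulation mix containing 100uM IBMX and 25uM Ro-20-1724 for 0.5hr at room temperature. cAMP was measured by HTRF competition, 1hr.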

Measured: Potency

C=Cc1ccccn1
inactive: [1] | [2] | [3] | [4] | [5] | [6] | [7] | [8] | [9] | [10] | [11] | [12] | [13] | [14] | [15] | [16] | [17] | [18] | [19]

CC(=O)OCCc1ccccc1
inactive: [1] | [2] | [3] | [4] | [5] | [6] | [7] | [9] | [10] | [11] | [12] | [13] | [14] | [15] | [16] | [17] | [20] | [18] | [19]

C[N+](C)(C)CC(O)CCl (stereo unspecified)
inactive: [1] | [2] | [3] | [4] | [5] | [6] | [7] | [8] | [9] | [10] | [11] | [12] | [13] | [14] | [15] | [17] | [18] | [19]

Cc1cccnc1
inactive: [1] | [2] | [3] | [4] | [5] | [7] | [8] | [9] | [11] | [12] | [13] | [14] | [15] | [20] | [18] | [19]

CCCc1ccc(N)cc1
inactive: [1] | [2] | [3] | [4] | [5] | [6] | [8] | [9] | [10] | [11] | [12] | [13] | [14] | [15] | [16] | [17] | [20] | [18] | [19]

C=C(C)[C@H]1CC=C(C)C(=O)C1
inactive: [1] | [2] | [3] | [4] | [5] | [7] | [8] | [9] | [11] | [12] | [13] | [14] | [16] | [17] | [18] | [19]

CCC(C)c1ccccc1O (stereo unspecified)
inactive: [1] | [2] | [3] | [4] | [5] | [7] | [8] | [9] | [11] | [12] | [13] | [14] | [16] | [17] | [20] | [18] | [19]

O=C(Cn1ccnc1[N+](=O)[O-])NCc1ccccc1
inactive: [1] | [2] | [3] | [4] | [5] | [7] | [8] | [9] | [10] | [11] | [12] | [13] | [14] | [15] | [17] | [18] | [19]
